Screens: PubChem BioAssay, several laboratories
Only some compounds are listed: those with a hit (about 1.3% of all), similar ones and a draw of the others.
GC-A act – GC-A (human) enzyme activation | P16066 | activation, % at 10 µM | actives 0.14% (n = 370,000) | HEK293 GC-A cells, cGMP TR-FRET, EC30 ANP; 0% at EC30 ANP, 100% saturating ANP; in the data active = activation above about 40%
GC-B act – GC-B (human) receptor activation; P20594; HEK293-GC-B cells, CNP EC30, cGMP TR-FRET; 0% at EC30 CNP, 100% saturating CNP; activation, % at 10 µM; actives 0.11% (n = 370,000); AID 1920062;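 active = activation at 10 µM reaching about 35% in either raw or pattern-adjusted values, limit read from the data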
ADAM17 inh – inhibitors of human ADAM17 | actives 0.83% (n = 370,000) | inhibition, % at 6.95 µM | P78536 | AID 720648 | recombinant ADAM17, EDANS/DABCYL FRET peptide cleavage;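 active = inhibition above the mean of compounds lying between control limits plus 3 SD, set per campaign, cut at about 8.5% in these data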;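 also: 0% = DMSO-only wells as the low control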
ADAM10 inh – ADAM10 inhibition, QFRET primary screen | inhibition, % at 7 µM | actives 0.62% (n = 370,000) | recombinant ADAM10, EDANS/DABCYL FRET peptide cleavage, 3 h;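 active = inhibition above a per-campaign cutoff equal to the mean of compounds falling between control-based bounds plus 3 SD, cut at about 20% in these data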;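 also: 0% = DMSO wells while the 100% control is not disclosed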
Target sequence (O14672 214-748 limits assumed): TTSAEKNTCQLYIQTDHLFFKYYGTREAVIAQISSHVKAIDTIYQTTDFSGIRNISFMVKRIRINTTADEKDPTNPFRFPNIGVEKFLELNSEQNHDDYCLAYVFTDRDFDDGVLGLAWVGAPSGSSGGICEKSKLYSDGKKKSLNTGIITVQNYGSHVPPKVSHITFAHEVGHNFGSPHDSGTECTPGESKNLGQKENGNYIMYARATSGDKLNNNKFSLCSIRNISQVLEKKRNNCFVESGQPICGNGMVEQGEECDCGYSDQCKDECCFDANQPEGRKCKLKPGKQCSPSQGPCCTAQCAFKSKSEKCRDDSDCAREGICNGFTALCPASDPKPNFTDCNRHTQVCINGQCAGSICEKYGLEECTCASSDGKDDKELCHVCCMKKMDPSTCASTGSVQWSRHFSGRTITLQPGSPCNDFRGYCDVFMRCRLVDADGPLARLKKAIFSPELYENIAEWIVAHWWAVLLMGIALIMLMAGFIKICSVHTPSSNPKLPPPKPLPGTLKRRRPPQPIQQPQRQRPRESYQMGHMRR
ADAM10 confirm – human ADAM10 inhibition, confirmation. shares compounds with ADAM10 inh. inhibition, % at 6.95 µM. actives 1% (n = 2,100). ADAM10 QFRET peptide cleavage, EDANS fluorescence;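 active = inhibition above about 20% chosen separately for each screening run, limit read from the data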;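 also: 0% = DMSO wells and 100% = marimastat wells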
ADAM17 ctr – ADAM17 inhibition, counter-screen for ADAM10 exosite hits. shares compounds with ADAM10 inh. AID 743214. actives 0.5% (n = 2,100). ADAM17 QFRET peptide cleavage, EDANS fluorescence. inhibition, % at 6.95 µM;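 active = mean triplicate inhibition above the solvent-only control wells' mean plus 3 SD, cut at about 12% in these data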;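 also: 0% = DMSO wells and 100% = marimastat wells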
ADAM10 ctr – inhibits human ADAM10 in ADAM17 exosite counter-screen; shares compounds with ADAM17 inh; recombinant ADAM10, EDANS/DABCYL FRET peptide cleavage, 3 h; inhibition, % at 6.95 µM; actives 47% (n = 2,900);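 active = mean inhibition over the triplicate runs exceeds the activity threshold set in the earlier primary screen, cut at about 20% in these data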;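 also: 0% = DMSO wells and 100% = marimastat wells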
ADAM17 confirm – confirmation of inhibitors of human ADAM17; shares compounds with ADAM17 inh; recombinant ADAM17, EDANS/DABCYL QFRET peptide cleavage; inhibition, % at 6.95 µM; actives 65% (n = 2,900); AID 743257;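 active = mean inhibition across replicates above the hit cutoff set in the primary screen, cut at about 8.5% in these data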;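 also: 0% = DMSO wells and 100% = marimastat wells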
* marks the source's active call; other numbers are inactive results; x = no result given.

SMILES	GC-A act	GC-B act	ADAM17 inh	ADAM10 inh	ADAM10 confirm	ADAM17 ctr	ADAM10 ctr	ADAM17 confirm
CCCCCCCN1CCC(=O)N([C@H](CO)CC(C)C)CC1	1	1	2	8	x	x	x	x
COc1ccc(NS(=O)(=O)c2ccc3oc(SCc4ccc(F)cc4)nc3c2)cc1	-4	-6	11*	25*	7	4	22*	12*
Cc1ccc([C@H]2C[C@@H](O)[C@H](n3cc(C4CC4)nn3)CN2C(=O)C2CCCCC2)cc1	-26	-11	-3	-13	x	x	x	x
CCCCCSc1nncc(=O)[nH]1	0	4	-5	-6	x	x	x	x
O=c1cc(-c2ccccc2Cl)oc2c(NS(=O)(=O)c3ccccc3C(F)(F)F)ccc(O)c12	0	-4	7	13	x	x	x	x
COc1ccc(N2CCN(CC(=O)Nc3c(C)cccc3C)CC2)cc1	3	-3	-6	-5	x	x	x	x
Cc1cc(=O)n(Cc2ccc(OC(C)C)cc2)c(=S)[nH]1	6	5	10*	7	x	x	14	9.9*
COc1ccc(F)cc1S(=O)(=O)N1CCC2(CC1)OCCN2S(=O)(=O)c1cccs1	-1	7	1	-7	x	x	x	x
Fc1c(F)c(C(F)(F)F)c(F)c(F)c1N/N=C\c1cccs1	1	-6	9.8*	24*	14	4	32*	19*
CCOC(=O)[C@H]1[C@H]2COc3ccc(Br)cc3[C@@H]2N2C(=O)c3cc(Br)ccc3NC(=O)[C@@]12C	-9	-19	11*	20*	2	-1	17	11*
CCCCc1ccc(NC(=O)CN(C)CC(=O)Nc2ccccc2Cl)cc1	0	1	16*	34*	2	1	20*	9.6*
C[C@H](CO)N1C[C@H](C)[C@H](CN(C)S(=O)(=O)c2cccs2)Oc2ccc(NC(=O)Nc3ccc4c(c3)OCO4)cc2CC1=O	1	3	13*	27*	2	0	16	14*
CS(=O)(=O)OC12CCCN(C1)/C(=C/c1ccc(Cl)cc1)C2 (centres undefined)	-1	-14	-1	0	x	x	x	x
N#CCCn1nc(-c2ccc([N+](=O)[O-])cc2)cc1Nc1ccccc1NC(=O)C(F)(F)F	1	3	20*	36*	0	0	16	9.5*
Cc1ccccc1NS(=O)(=O)c1cc(C(=O)Nc2cccc([N+](=O)[O-])c2)ccc1C	-5	2	11*	27*	6	2	36*	22*
CCn1cc(/C=C(\NC(=O)c2ccc(OC)cc2)C(=O)N2CCOCC2)c2ccccc21	0	-1	-3	5	x	x	x	x
CCOC(=O)[C@]12CCCC=C1N(Cc1cccc3ccccc13)C(=O)[C@H](CC(=O)NCCc1ccccc1OC)C2	-3	5	9.7*	11	x	x	24*	17*
COc1cc(NC(=O)CSc2nc3[nH]ncc3c(=O)n2-c2ccc(Cl)cc2)cc(OC)c1	1	1	12*	31*	3	1	26*	13*
O=C(CN(Cc1cccs1)S(=O)(=O)c1ccc(S(=O)(=O)NC2CCCCC2)cc1)Nc1ccccc1	0	-2	17*	36*	11	3	50*	25*
O=C(CCc1nc(-c2ccccc2)no1)NC1CCCCCC1	1	-1	0	-12	x	x	x	x
COc1cc(O)c(C(CCN2CCCC2)c2ccc3c(c2)OCO3)c(OC)c1 (centres undefined)	-12	-10	-3	-2	x	x	x	x
Cc1ccc(N=C(NO)c2nonc2N)c(C)c1	4	4	5	-2	x	x	x	x
CCc1nc2c(OCCC3CCCCC3)cccn2c1N(C)C(=O)c1ccc(C)cc1	-6	0	15*	29*	7	2	10	7
CCOC(=O)c1c(CN2CCN(C)CC2)oc2ccc(O)cc12	-5	-10	-3	-5	x	x	x	x
CN(C)c1ccccc1-c1cc(NC=O)c2ncc(-c3cccc(C(F)(F)F)c3)n2c1	6	-11	-30	-95	x	x	x	x
SMILES	GC-A act	GC-B act	ADAM17 inh	ADAM10 inh	ADAM10 confirm	ADAM17 ctr	ADAM10 ctr	ADAM17 confirm
CCOC(=O)c1c(CSc2ccccc2)oc2ccc(O)cc12	-3	-1	11*	29*	6	2	42*	16*
O=C(CN1C(=O)NC(Cc2c[nH]c3ccccc23)C1=O)Nc1cccc(S(=O)(=O)N2CCCCCC2)c1 (centres undefined)	2	5	11*	21*	4	1	28*	17*
CC(C)[C@H](NS(=O)(=O)c1ccccc1)C(=O)OCC(=O)Nc1ccccc1Sc1ccccc1	-4	-1	9.6*	20*	5	2	18	9.1*
COCOc1cccc(CN2CCC(C)(Oc3cccc(OC)c3)C2)c1 (centres undefined)	-1	2	-6	-14	x	x	x	x
COC(=O)[C@]12C[C@H](CC(=O)NCc3cccc4ccccc34)C(=O)N(Cc3ccccc3)C1=C[C@H](C1CCCC1)O[C@@H]2C	-3	-5	1	5	x	x	x	x
OC(c1ccccc1)(c1nc(-c2cccc(C(F)(F)F)c2)cs1)C(F)(F)F (centres undefined)	2	4	14*	26*	16	4	35*	19*
CCOC(=O)c1c(C)[nH]c(C(=O)C(C)OC(=O)c2cccc(OCc3c(C)noc3C)c2)c1C (centres undefined)	-4	5	13*	30*	6	2	47*	23*
O=C(CCNS(=O)(=O)c1ccccc1)NCCCSc1ccccc1	4	-1	-3	-8	x	x	x	x
S=C(Nc1ccc(Nc2ccccc2)cc1)NC1CCCCCC1	0	4	10*	30*	17	4	28*	17*
